Results on 20 compounds are retold here after PubChem BioAssay.

As a reminder, the inhibition is the drop in the measured response relative to a control, in per cent.

Each structure is given as a SMILES string. Values without a mark were called inactive. For some of these results: Measured potencies and affinities stand elsewhere. Activity calls are given as the source filed them. Unless noted, no rule for the calls is given here.

Assay [1] can be described thus: antimalarial activity against Dd2 strain (AID 2302;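 active = growth inhibition above 50% at the single 2 µM test dose, taken to imply half-maximal potency below 2 µM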;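 also: 0% = DMSO untreated growth and 100% = chloroquine plus artemisinin killed control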). Conditions: P. falciparum Dd2 in RBCs, LDH growth readout, 72 h; at 2 µM; active compounds read high.
The nature of assay [2]: human hepatoma cell viability loss – ATP luminescence, cytotoxicity control for P. falciparum antimalarial project, primary screen (AID 2303;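 active = inhibition above 50%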;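 also: 0% = DMSO wells and 100% = digitonin-killed cells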). Conditions: HepG2 viability, 24-48 h, at 10 µM, active compounds read high.
The target in assay [3] is L-lactate dehydrogenase (Plasmodium falciparum (isolate CDC / Honduras)) (UniProt Q27743). Description: PfLDH activity inhibition – cell lysate, 3D7 strain, counter-screen for P. falciparum growth inhibition project (AID 2304).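 Also: 0% = vehicle and 100% = reference inhibitor.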 Conditions: P. falciparum 3D7 crude extract, LDH APAD/NBT absorbance; at 2 µM; active compounds read high. Background: Counterscreens check selectivity or assay interference.

Assay [4] is described as follows: inhibition of 3D7 malaria parasite growth – strain 3D7 (AID 2306).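 Also: 0% = DMSO wells and 100% = chloroquine plus artemisinin control wells.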 Particulars: P. falciparum 3D7 erythrocytic growth, LDH absorbance, 72 h; at 2 µM; active compounds read high.
Assay [5] concerns the target Calcium-dependent protein kinase 1 (Plasmodium falciparum (isolate 3D7)) (UniProt P62344). Description: PfCDPK1 kinase inhibitors, biochemical, TCAMS library (AID 1159585; cut-off not given, nearly all actives have IC50 up to about 0.98 µM;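 also: inhibitors leave more ATP so luminescence rises with inhibition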). Conditions: recombinant PfCDPK1, Kinase-Glo ATP depletion luminescence. For orientation: Kinase-Glo measures the ATP left after a reaction by luminescence.
Assay [6] concerns the target Plasmodium falciparum protein kinase 6 (PK6, PF3D7_1337100) (UniProt Q8IDW1). Description: PfPK6 kinase inhibitors, biochemical, TCAMS library (AID 1159586). Conditions: recombinant PfPK6, Kinase-Glo ATP depletion luminescence.
For assay [7], the target named is Protein kinase 7 (PK7), Plasmodium falciparum 3D7 (PF3D7_0213400) (UniProt Q7YTF7). Kind of assay: inhibition of Plasmodium PK7 catalytic activity – biochemical, TCAMS antimalarial set, Kinase-Glo luminescence (AID 1159587). Conditions: recombinant PfPK7, Kinase-Glo ATP depletion luminescence.
Assay [8] deals with Calcium-dependent protein kinase 4 (Plasmodium falciparum (isolate 3D7)) (UniProt Q8IBS5). Kind of assay: PfCDPK4 kinase inhibitors, biochemical, TCAMS library (AID 1159588; cut-off not given, nearly all actives have IC50 up to about 0.91 µM). Particulars: recombinant PfCDPK4, Kinase-Glo ATP depletion luminescence.
Calcium-dependent protein kinase 4 (Plasmodium falciparum (isolate 3D7)), sequence (Q8IBS5 whole entry, looked up): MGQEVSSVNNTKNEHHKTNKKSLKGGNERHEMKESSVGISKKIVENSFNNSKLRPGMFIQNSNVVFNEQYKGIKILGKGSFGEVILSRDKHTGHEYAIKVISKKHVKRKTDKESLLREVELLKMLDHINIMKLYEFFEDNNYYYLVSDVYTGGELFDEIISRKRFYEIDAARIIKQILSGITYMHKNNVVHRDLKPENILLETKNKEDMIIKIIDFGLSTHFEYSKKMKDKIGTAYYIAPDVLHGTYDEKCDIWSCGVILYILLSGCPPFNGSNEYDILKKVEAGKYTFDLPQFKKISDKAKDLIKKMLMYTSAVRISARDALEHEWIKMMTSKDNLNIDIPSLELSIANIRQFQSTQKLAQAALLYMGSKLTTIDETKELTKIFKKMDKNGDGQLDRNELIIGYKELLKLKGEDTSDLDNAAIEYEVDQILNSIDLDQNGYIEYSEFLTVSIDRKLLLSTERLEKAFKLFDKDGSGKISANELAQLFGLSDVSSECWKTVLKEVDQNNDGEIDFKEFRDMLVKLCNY

Calcium-dependent protein kinase 1 (Plasmodium falciparum (isolate 3D7)), sequence (P62344 whole entry, looked up): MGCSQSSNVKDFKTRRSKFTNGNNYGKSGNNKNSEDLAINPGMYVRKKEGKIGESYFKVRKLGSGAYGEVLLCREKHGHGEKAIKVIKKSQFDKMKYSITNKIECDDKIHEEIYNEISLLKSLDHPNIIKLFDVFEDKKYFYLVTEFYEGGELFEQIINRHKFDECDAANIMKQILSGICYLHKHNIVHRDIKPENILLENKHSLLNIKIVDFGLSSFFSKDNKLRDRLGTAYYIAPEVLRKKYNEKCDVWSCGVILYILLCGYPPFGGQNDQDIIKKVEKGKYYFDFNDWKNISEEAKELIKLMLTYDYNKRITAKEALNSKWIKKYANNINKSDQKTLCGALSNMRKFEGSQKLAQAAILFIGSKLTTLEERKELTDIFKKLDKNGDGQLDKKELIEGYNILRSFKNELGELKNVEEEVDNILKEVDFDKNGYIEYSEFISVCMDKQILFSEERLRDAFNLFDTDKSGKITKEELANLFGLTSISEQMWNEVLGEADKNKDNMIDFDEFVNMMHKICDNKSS
L-lactate dehydrogenase (Plasmodium falciparum (isolate CDC / Honduras)), sequence (Q27743 whole entry, looked up): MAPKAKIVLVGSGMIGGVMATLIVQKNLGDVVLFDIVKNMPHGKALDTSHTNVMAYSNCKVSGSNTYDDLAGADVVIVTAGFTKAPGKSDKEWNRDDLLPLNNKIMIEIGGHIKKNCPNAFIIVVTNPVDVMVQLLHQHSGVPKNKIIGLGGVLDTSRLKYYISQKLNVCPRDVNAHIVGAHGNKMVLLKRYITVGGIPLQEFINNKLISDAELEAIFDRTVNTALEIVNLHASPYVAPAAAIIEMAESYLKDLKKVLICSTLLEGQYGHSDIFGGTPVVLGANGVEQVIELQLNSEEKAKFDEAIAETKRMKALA
Plasmodium falciparum protein kinase 6 (PK6, PF3D7_1337100), sequence (Q8IDW1 1-305): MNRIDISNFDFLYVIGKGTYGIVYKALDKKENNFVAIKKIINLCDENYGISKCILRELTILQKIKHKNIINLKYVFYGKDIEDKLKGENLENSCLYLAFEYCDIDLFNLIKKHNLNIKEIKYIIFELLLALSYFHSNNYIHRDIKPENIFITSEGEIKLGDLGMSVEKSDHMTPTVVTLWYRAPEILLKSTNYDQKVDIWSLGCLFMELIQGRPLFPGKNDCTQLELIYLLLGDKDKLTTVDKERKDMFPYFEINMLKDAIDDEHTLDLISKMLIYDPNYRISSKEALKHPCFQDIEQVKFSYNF
Protein kinase 7 (PK7), Plasmodium falciparum 3D7 (PF3D7_0213400), sequence (Q7YTF7 1-343): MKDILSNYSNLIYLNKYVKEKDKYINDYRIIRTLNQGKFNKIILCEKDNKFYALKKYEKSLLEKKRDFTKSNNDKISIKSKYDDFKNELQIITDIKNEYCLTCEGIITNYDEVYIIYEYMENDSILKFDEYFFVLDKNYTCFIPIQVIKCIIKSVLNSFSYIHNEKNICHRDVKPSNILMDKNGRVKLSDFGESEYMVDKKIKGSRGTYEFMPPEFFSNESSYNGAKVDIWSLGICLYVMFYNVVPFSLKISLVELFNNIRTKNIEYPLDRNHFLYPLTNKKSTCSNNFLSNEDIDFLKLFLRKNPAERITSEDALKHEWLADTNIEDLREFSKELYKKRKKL

Regarding `COC(=O)CCCCOc1c(OC)cc(Cc2cnc(N)nc2N)cc1OC`, the growth inhibition in assay [1] is -2%; in assay [4], 93% (active). The inhibition in assay [2] and in assay [3] was -2% throughout. Moreover, the result in assay [5], in assay [6], in assay [7] and in assay [8] was inactive.
`O=C(O)CNCC(O)c1ccccc1` (stereo not given): the results for the growth inhibition in assay [1] and in assay [4] were -5% and 96% (active), respectively. Further, the inhibition in assay [2] is 7%; in assay [3], -5%. Besides, the outcome in assay [5], in assay [6], in assay [7] and in assay [8] was inactive.
`COCCNCc1cccc(-c2ccccc2CN(C(=O)c2ccc3c(c2)OCO3)c2ccc(OC)cc2)c1`: the growth inhibition in assay [1] is 46%; in assay [4] it was 90% (active). Besides, the inhibition in assay [2] is 6%; in assay [3] it was 2%. The result in assay [5], in assay [6], in assay [7] and in assay [8] was inactive.
Turning to `N#Cc1c(N)n(CCc2ccc(F)cc2)c2nc3ccccc3nc12`, the results for the growth inhibition in assay [1] and in assay [4] were 36% and 92% (active), respectively. The inhibition in assay [2] is 8%; in assay [3], -1%. Also, the result in assay [5], in assay [6], in assay [7] and in assay [8] was inactive.
Take `Cc1ccc(OCCCON2C(N)=NC(N)=NC2(C)C)cc1C`: the growth inhibition is 94% (active) in assay [1] and 96% (active) in assay [4]. Moreover, the results for the inhibition in assay [2] and in assay [3] were 57% (active) and 0%, respectively. Further, the result in assay [5], in assay [6], in assay [7] and in assay [8] was inactive.
With `Cc1ccccc1N1CCN(c2ccc(C(=O)Nc3ccccc3)cc2)CC1`, the results for the growth inhibition in assay [1] and in assay [4] were 91% (active) and 89% (active), respectively. Moreover, the inhibition was 22% in assay [2] and -2% in assay [3]. Also, the result in assay [5], in assay [6], in assay [7] and in assay [8] was inactive.
Turning to `CCN(CC)CCCN1CCN(C(=O)c2cccc(-c3noc(C(F)(F)F)n3)c2)CC1`, the growth inhibition is 74% (active) in assay [1] and 91% (active) in assay [4]. The inhibition is -10% in assay [2] and 7% in assay [3]. In addition, the result in assay [5], in assay [6], in assay [7] and in assay [8] was inactive.
On to `COc1ccc(Br)cc1C1[C@@H]2C(=O)N(c3ccc(Br)cc3)C(=O)[C@@H]2C2(C(=O)O)CC(OCc3ccccc3)CN12` (stereo not given in full), for which the growth inhibition in assay [1] is 99% (active); in assay [4], 104% (active). The results for the inhibition in assay [2] and in assay [3] were 16% and -2%, respectively. In addition, the result in assay [5], in assay [6], in assay [7] and in assay [8] was inactive.
For the compound `COc1cc(NC(=O)c2cc3c(C)nn(-c4cccc(C(F)(F)F)c4)c3s2)cc(OC)c1OC`, the results for the growth inhibition in assay [1] and in assay [4] were 50% (active) and 101% (active), respectively. Further, the inhibition in assay [2] was 0%; in assay [3], 3%. The outcome in assay [5], in assay [6], in assay [7] and in assay [8] was inactive.
Take `CCOc1cccc(C(=O)Nc2ccc(-c3nc4ccccc4[nH]3)cc2)c1`: the growth inhibition in assay [1] was 30%; in assay [4], 96% (active). The inhibition is 40% in assay [2] and -1% in assay [3]. Moreover, the result in assay [5], in assay [6], in assay [7] and in assay [8] was inactive.
As to `CCc1ccc2c(c1O)CCN(C)C2Cc1ccccc1Cl` (stereo not given), the growth inhibition in assay [1] and in assay [4] was 99% (active) in each case. Moreover, the inhibition in assay [2] was 13%; in assay [3], -3%. The result in assay [5], in assay [6], in assay [7] and in assay [8] was inactive.
In the case of `c1cc(CNCCc2ccncc2)cc(-c2ccc(-c3nc4ccccc4[nH]3)s2)c1`, the growth inhibition was 97% (active) in assay [1] and 101% (active) in assay [4]. The inhibition in assay [2] was 1%; in assay [3] it was -3%. Besides, the outcome in assay [5], in assay [6], in assay [7] and in assay [8] was inactive.
Turning to `CN(C)C(=NCCCCCCN=C(/N=C(/N)Nc1ccc(Cl)cc1)N(C)C)/N=C(/N)Nc1ccc(Cl)cc1`, the growth inhibition was 98% (active) in assay [1] and 97% (active) in assay [4]. In addition, the inhibition is 11% in assay [2] and 4% in assay [3]. For the same compound, the result in assay [5], in assay [6], in assay [7] and in assay [8] was inactive.
For the compound `CC(C)c1ccc(NC(=O)N[C@H]2CCN(CCCCCNC(=O)/C=C/c3ccc(Cl)c(Cl)c3)C2)cc1`, the values for the growth inhibition in assay [1] and in assay [4] were 14% and 100% (active), respectively. Further, the inhibition in assay [2] was 56% (active); in assay [3] it was 7%. For the same compound, the result in assay [5], in assay [6], in assay [7] and in assay [8] was inactive.
For the compound `CCc1cn2c3c(cc(C(=O)N[C@@H](Cc4cc(F)cc(F)c4)[C@H](O)CNC4CCOCC4)cc13)N(C)S(=O)(=O)CC2`, the growth inhibition in assay [1] and in assay [4] was 98% (active) in each case. Besides, the values for the inhibition in assay [2] and in assay [3] were 1% and -7%, respectively. The result in assay [5], in assay [6], in assay [7] and in assay [8] was inactive.
Consider `COc1cc2c(cc1C(F)(F)F)N(C(=O)Nc1cc(OC(F)(F)F)cc(-c3cccnc3)c1)CC2`, for which the growth inhibition is 49% in assay [1] and 100% (active) in assay [4]. For the same compound, the results for the inhibition in assay [2] and in assay [3] were 55% (active) and -3%, respectively. The result in assay [5], in assay [6], in assay [7] and in assay [8] was inactive.
Turning to `O=C(Nc1cccc(Cl)c1Cl)NC1CCN(Cc2cccc(O)c2)CC1`, the values for the growth inhibition in assay [1] and in assay [4] were 1% and 98% (active), respectively. For the same compound, the figures for the inhibition in assay [2] and in assay [3] were 1% and -1%, respectively. The result in assay [5], in assay [6], in assay [7] and in assay [8] was inactive.
Regarding `C=Cc1cc(NC(=O)N2CCc3cc(OC)c(C(F)(F)F)cc32)cc(-c2cccnc2)c1`, the growth inhibition is 20% in assay [1] and 92% (active) in assay [4]. In addition, the figures for the inhibition in assay [2] and in assay [3] were 7% and -2%, respectively. The outcome in assay [5], in assay [6], in assay [7] and in assay [8] was inactive.
In the case of `Cc1cc(Nc2cccc(C(F)(F)F)c2)nc(N)n1`, the growth inhibition in assay [1] is 24%; in assay [4], 98% (active). The values for the inhibition in assay [2] and in assay [3] were 5% and 1%, respectively. Also, the outcome in assay [5], in assay [6], in assay [7] and in assay [8] was inactive.
Take `O=[N+]([O-])c1cc2c(cc1C=NNc1nc(Nc3ccccc3)nc(Nc3ccccc3)n1)OCO2`: the values for the growth inhibition in assay [1] and in assay [4] were 46% and 98% (active), respectively. For the same compound, the inhibition is -8% in assay [2] and -2% in assay [3]. Also, the outcome in assay [5], in assay [6], in assay [7] and in assay [8] was inactive.
